Data as given in ChEMBL document CHEMBL3988442, “University of Dundee, Small-Polar-MMV Screening Library” (2021).

molecular target: T1, Tyrosyl-tRNA synthetase, putative (Trypanosoma cruzi (strain CL Brener)) (UniProt Q4DSP6); assay: Trypanosoma cruzi tyrosyl tRNA synthetase (TcYRS) _High Tyrosine SOP; format: functional; set-up: scale not given: in the data most compounds retested in dose-response had high values; details: 30 µM
T1 sequence (whole entry): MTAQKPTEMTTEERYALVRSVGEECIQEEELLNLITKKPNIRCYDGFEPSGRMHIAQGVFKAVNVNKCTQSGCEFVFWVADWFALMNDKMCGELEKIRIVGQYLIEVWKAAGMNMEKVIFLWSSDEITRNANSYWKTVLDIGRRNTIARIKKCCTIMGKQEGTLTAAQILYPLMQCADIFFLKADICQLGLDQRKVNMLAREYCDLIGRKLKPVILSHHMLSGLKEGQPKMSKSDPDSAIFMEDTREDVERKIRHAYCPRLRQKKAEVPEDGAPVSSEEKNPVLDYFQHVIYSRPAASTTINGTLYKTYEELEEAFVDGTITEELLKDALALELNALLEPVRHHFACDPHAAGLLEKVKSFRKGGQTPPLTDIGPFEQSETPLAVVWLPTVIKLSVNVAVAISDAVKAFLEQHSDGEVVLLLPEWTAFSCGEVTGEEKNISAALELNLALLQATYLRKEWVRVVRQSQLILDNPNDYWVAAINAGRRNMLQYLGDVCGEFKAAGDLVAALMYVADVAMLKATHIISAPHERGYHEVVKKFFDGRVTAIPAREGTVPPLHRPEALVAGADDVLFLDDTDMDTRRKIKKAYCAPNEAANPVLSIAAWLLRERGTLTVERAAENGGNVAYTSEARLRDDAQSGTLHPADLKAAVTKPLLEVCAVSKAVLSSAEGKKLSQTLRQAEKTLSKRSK

Structure (SMILES)	Percent Effect [%]
CN(C)S(=O)(=O)N1C[C@@H](Oc2ccccn2)[C@H]2OCCC[C@H]21	-4.23
Cc1ccc(CC(=O)N2Cc3nccn3CC(CN(C)C)C2)cc1 (centres undefined)	8.33
COc1cc(CNCc2ccnc(N3CCOCC3)c2)cc(Cl)c1OC	5.42
CC(C)(C)OC(=O)NC(C)(C)c1noc(CN2CCCCC2)n1	2.73
Cc1cc(CC(=O)NCc2ccnc(OCC(F)(F)F)c2)no1	0.49
Cc1nc(N2CCN(C(=O)C(C)(C)C)CC2)cc(-n2cnc(C)c2C)n1	3.23
Cc1ccc(-c2noc(CN3CCOC(Cn4cncn4)C3)n2)cc1 (centres undefined)	2.97
Cc1nc(C)n(CC2CCCN2CC(=O)NCCc2ccccc2)n1 (centres undefined)	1.07
Cn1c(C2CC2)nc2c1CCN(CC(=O)Nc1nncs1)C2	4.85
CCc1csc(C2CCCN(C(=O)C3=NN(CC)C(=O)CC3)C2)n1 (centres undefined)	4.85
Cc1nccc([C@H]2C[C@@H]3CCN(S(=O)(=O)N(C)C)C[C@H]3O2)n1	4.3
CO[C@H]1CCN(c2ncccn2)[C@H]1Cc1ccccc1	5.38
CNc1cc(N2CCCC2CNCc2ccc(Cl)o2)ncn1 (centres undefined)	15.8
O=C(O)C(c1ccc2c(c1)OCO2)N1CCC(C(=O)N2CCCC2)CC1 (centres undefined)	4.92
COc1ccc(CC(=O)N2CCCCC2Cn2cccn2)cc1OC (centres undefined)	0
COCC(c1cccc(C(F)(F)F)c1)N(C)C(=O)c1cc(C)no1 (centres undefined)	1.47
CNS(=O)(=O)CCCN1CCCC1c1cc(C)on1 (centres undefined)	0.493
Cc1cc(C)n(CC2CCCN2CC(=O)NC2CCOCC2)n1 (centres undefined)	1.94
Cc1cc(C)n(-c2ccc(CNCc3ccc(OC(C)C)cc3)cn2)n1	13.2
